Measurements taken from PubChem BioAssay (NCATS).
Several values for one entry are separate records, joined by “and”; a condition that tells them apart may be missing. Identical values can stand only once. Results filed as inconclusive are left out. Where a call stands in place of a potency, no number is given. Activity calls are given as the source filed them. Calls come from the whole dose curve. Residues, ends and D or L forms follow the SMILES beside them.

Tests used:
[1] = Cytotoxicity counterscreen for inhibitors of SARS-CoV-2 cell entry (AID 1645845); settings: cell viability (SARS-CoV-2 entry assay cells); series mostly up to 57.1 µM; note: nearly all actives have a fitted effect of over 50% in size
Summary of the method: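 HEK293-ACE2 cells (Expi293F stably expressing human ACE2) seeded overnight, then compound for 1 h plus 48 h at 37C. Viability as ATP content by luminescence; normalized to wells with cells and media-only wells.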

[2] = Primary qHTS to identify inhibitors of SARS-CoV-2 cell entry (AID 1645846); settings: SARS-CoV-2 pseudovirus cell entry assay, luminescence; activity change, negative = inhibition: at 57.1 µM (top of the series) unless noted; series mostly up to 57.1 µM; note: nearly all actives have a fitted effect of over 45% in size
Summary of the method: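 HEK293-ACE2 (Expi293F, stable hACE2), 1500 cells/well, o/n 37C; cpd 23 nL pin, 1 h; MLV-PP w/ SARS-CoV-2-S (Wuhan-Hu-1, Δ19 C-term); 48 h 37C; Bright-Glo luminescence; normalized vs S-PP and bald PP.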

Row | Structure (SMILES) | Potency [1] | Potency [2] | activity change, negative = inhibition [2]
1 | CC(=O)OCC(=O)[C@@]1(OC(C)=O)[C@@H](C)C[C@H]2[C@@H]3C[C@H](F)C4=CC(=O)C=C[C@]4(C)[C@@]3(F)[C@@H](O)C[C@@]21C | inactive | inactive | –
2 | CCOC(=O)O[C@]1(C(=O)OCCl)CC[C@H]2[C@@H]3CCC4=CC(=O)C=C[C@]4(C)[C@H]3[C@@H](O)C[C@@]21C | inactive | inactive | –
3 | O=C1[C@@H]2[C@H]3CC[C@H](C3)[C@@H]2C(=O)N1CCCCN1CCN(c2ncccn2)CC1 | inactive | – | -0.993%
4 | COc1cc2c3cc1Oc1cc(ccc1O)C[C@@H]1c4c(cc(OC)c(O)c4Oc4ccc(cc4)C[C@@H]3N(C)CC2)CC[N+]1(C)C | inactive | inactive | –
5 | O=S(=O)(O)c1ccc(O)cc1 | inactive | – | 2.14%
6 | CC(=O)OCC1=C(C(=O)O)N2C(=O)[C@@H](NC(=O)Cc3cccs3)[C@H]2SC1 | inactive | – | 1.38%
7 | O=C(O)CCCCC1CCSS1 (centres undefined) | inactive | inactive | –
8 | CC(C(=O)O)c1ccc2c(c1)CC(=O)c1ccccc1S2 (centres undefined) | inactive | inactive | –
9 | CC(C)(C)NCC(O)COc1ccccc1OCC1CCCO1 (centres undefined) | inactive | – | 4.08%
10 | CC(C)(Sc1cc(C(C)(C)C)c(O)c(C(C)(C)C)c1)Sc1cc(C(C)(C)C)c(O)c(C(C)(C)C)c1 | inactive | inactive | –
11 | Cc1c[nH]c2ccccc12 | inactive | – | -24.2%
12 | CN(C)CCN(Cc1ccsc1)c1ccccn1 | inactive | – | -8.15%
13 | CCN(CC)CCNC(=O)c1ccc(N)cc1 | inactive | inactive | –
14 | CCc1cccc(CC)c1NC(=O)CN(CC(=O)O)CC(=O)O | inactive | inactive | –
15 | CCC(=O)c1c(O)cc(O)cc1O | inactive | – | -5.3%
16 | O=S(=O)(O)c1ccc2nc(-c3ccccc3)[nH]c2c1 | inactive | inactive | –
17 | N#Cc1ccc(C(c2ccc(C#N)cc2)n2cncn2)cc1 | inactive | – | 0.824% and -10.9%
18 | O=C(CCOCCOCCOCCOCCC(=O)Nc1c(I)cc(I)c(C(=O)O)c1I)Nc1c(I)cc(I)c(C(=O)O)c1I | inactive | inactive | –
19 | Cc1cc2c(cc1S(N)(=O)=O)S(=O)(=O)CCC2 | inactive | inactive | –
20 | CC1(C)O[C@H]2CC(=O)OC[C@]23[C@H]2CC[C@@]4(C)[C@H](c5ccoc5)OC(=O)[C@H]5O[C@]54[C@]2(C)C(=O)C[C@@H]13 | inactive | – | -13.1%
21 | CCCCC[C@H](O)/C=C/[C@@H]1[C@H]2C/C(=C/CCCC(=O)O)O[C@H]2C[C@H]1O | inactive | – | -21%

Row | Structure (SMILES) | Potency [1] | Potency [2] | activity change, negative = inhibition [2]
22 | Nc1ccc(C(=O)Oc2ccccc2)c(O)c1 | inactive | inactive | –
23 | COC(=O)[C@H](Cc1ccccc1)NC(=O)[C@@H](N)CC(=O)O (H-Asp-Phe-OMe) | inactive | – | -5.59%
24 | Cc1oc(=O)oc1COC(=O)[C@@H]1N2C(=O)[C@@H](NC(=O)[C@H](N)c3ccccc3)[C@H]2SC1(C)C | inactive | inactive | –
25 | CCN1CCC[C@H]1CNC(=O)c1cc(S(N)(=O)=O)ccc1OC | inactive | inactive | –
26 | COC(=O)N/N=C/c1c[n+]([O-])c2ccccc2[n+]1[O-] | inactive | inactive | –
27 | CN1C(=O)OC(C)(C)C1=O | inactive | inactive | –
28 | Nc1nc(=O)n([C@@H]2CS[C@H](CO)O2)cc1F | inactive | – | -20.7%
29 | Cc1cc(O)cc(C)c1Cl | inactive | inactive | –
30 | CN(C)CCOC(=O)COc1ccc(Cl)cc1 | inactive | inactive | –
31 | CN(CC1(C)CCCO1)S(=O)(=O)c1ccc(Cl)c(S(N)(=O)=O)c1 (centres undefined) | inactive | – | -32.6%
32 | CN(C)C(=O)Oc1ccc[n+](C)c1 | inactive | inactive | –
33 | O=C(O)c1cc(N=Nc2ccc(O)c(C(=O)O)c2)ccc1O | inactive | – | -12.7%
34 | COc1cnc(NS(=O)(=O)c2ccc(N)cc2)nc1 | inactive | inactive | –
35 | COc1cc(OC)c(C(=O)CCCN2CCCC2)c(OC)c1 | inactive | – | -26.6%
36 | CO[C@@]1(NC(=O)C(C(=O)O)c2ccc(O)cc2)C(=O)N2C(C(=O)O)=C(CSc3nnnn3C)CO[C@@H]21 (some centres undefined) | inactive | – | -1.77%
37 | CC1COc2c(N3CCN(C)CC3)c(F)cc3c(=O)c(C(=O)O)cn1c23 (centres undefined) | inactive | – | -0.258%
38 | Nc1nc(N)nc(-c2cc(Cl)ccc2Cl)n1 | inactive | inactive | –
39 | CC(=O)OCC(COC(C)=O)OC(C)=O | inactive | – | 0.643%
40 | NC(=O)c1ccc([N+](=O)[O-])cc1Cl | inactive | – | -5.3%
41 | CC(=O)Nc1c(I)cc(I)c(C(=O)O)c1I | inactive | inactive | –
42 | CC(=O)OCC(=O)[C@@]1(O)CC[C@H]2[C@@H]3CCC4=CC(=O)CC[C@]4(C)[C@H]3C(=O)C[C@@]21C | inactive | – | -2.62% and -39.8%
